Data from ChEMBL document CHEMBL3433997, “St. Jude Leishmania screening dataset” (2016).

Key:
Assay type in all cases: functional
[1] = target: Solute carrier family 2, facilitated glucose transporter member 1 (Homo sapiens) (UniProt P11166); experiment: ST_JUDE_LEISH: Cytotoxicity at 2uM final concentration against transgenic Leishmania Mexicana promastigotes LmGLUT1 that are glucose transport deficient and complemented with the human glucose transporter GLUT1. Activity is measured by DNA content using SYBR green in vitro
Sequence of Solute carrier family 2, facilitated glucose transporter member 1 (Homo sapiens) (P11166 whole entry): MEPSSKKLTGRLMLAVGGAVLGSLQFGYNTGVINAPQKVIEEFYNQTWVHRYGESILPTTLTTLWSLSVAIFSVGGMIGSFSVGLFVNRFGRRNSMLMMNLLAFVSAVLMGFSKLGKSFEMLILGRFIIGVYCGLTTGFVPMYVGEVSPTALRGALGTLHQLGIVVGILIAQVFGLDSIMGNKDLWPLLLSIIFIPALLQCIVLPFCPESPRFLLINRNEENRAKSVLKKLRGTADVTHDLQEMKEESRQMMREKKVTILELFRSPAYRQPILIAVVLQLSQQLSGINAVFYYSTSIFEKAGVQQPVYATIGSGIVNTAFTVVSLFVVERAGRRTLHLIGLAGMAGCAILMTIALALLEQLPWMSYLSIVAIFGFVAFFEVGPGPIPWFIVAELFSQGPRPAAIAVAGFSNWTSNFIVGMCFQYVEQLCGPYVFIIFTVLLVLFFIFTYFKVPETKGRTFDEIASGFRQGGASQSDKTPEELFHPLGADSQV

[2] = target: Hexose transporter 1 (Plasmodium falciparum) (UniProt O97467); experiment: ST_JUDE_LEISH: Cytotoxicity at 2uM final concentration against transgenic Leishmania Mexicana promastigotes LmPfHT that are glucose transport deficient and complemented with the Plasmodium falciparum hexose transporter. Activity is measured by DNA content using SYBR green in vitro
[3] = target: Glucose transporter (Leishmania mexicana) (UniProt O61059); experiment: ST_JUDE_LEISH: Cytotoxicity at 2uM final concentration against transgenic Leishmania Mexicana promastigotes LmGT2 that are glucose transport deficient and complemented with the L. Mexicana glucose transporter 2. Activity is measured by DNA content using SYBR green in vitro

c1ccc(Oc2ccc(Nc3ccnc4cc(-c5ccc(CNCCN6CCOCC6)o5)ccc34)cc2)cc1
inhibition [1]: 2.2%
inhibition [2]: 2.86%
inhibition [3]: 0.92%

COc1ccc(C(=O)NCc2ccccc2-c2ccc(C(C)(C)C)cc2)cc1O
inhibition [1]: 3.25%
inhibition [2]: 5.39%
inhibition [3]: 1.49%

CC1(C)N=C(N)N=C(N)N1OCc1ccc2ccccc2c1
inhibition [1]: 8.29%
inhibition [2]: 7.22%
inhibition [3]: 6.67%

Cc1cc(NCCC(=O)Nc2ccccc2)nc(NCCc2cccs2)n1
inhibition [1]: 4.03%
inhibition [2]: 2.26%
inhibition [3]: -0.18%

CC(C)N1CCN(C(=O)c2ccc(CNCCCN3CCN(c4cccc(Cl)c4Cl)CC3)o2)CC1
inhibition [1]: -2.44%
inhibition [2]: -1.41%
inhibition [3]: -1.3%

COc1ccc(-c2cc(-c3nc4cc(CN)ccc4[nH]3)c(=O)n(C)c2)cc1OC
inhibition [1]: 0.63%
inhibition [2]: 0.83%
inhibition [3]: -0.74%

CC(C)CNCc1ccc(-c2ccccc2CN(C(=O)NCCc2ccccc2)C2CCN(Cc3ccccc3)CC2)cc1
inhibition [1]: 1.25%
inhibition [2]: 1.42%
inhibition [3]: -0.19%

COc1ccc(N2CCN(CCCCNC(=O)c3ccc(/C=C/c4ccc(Cl)c(Cl)c4)cc3)CC2)c(OC)c1
inhibition [1]: -0.28%
inhibition [2]: 1.71%
inhibition [3]: 2.02%

COc1ccc2c(CNCCCCCCNCc3c(OC)ccc4cc(OC)ccc34)c(OC)ccc2c1
inhibition [1]: 109%
inhibition [2]: 107%
inhibition [3]: 112%

CC(C)Cn1c(Sc2ccc(C#N)c([N+](=O)[O-])c2)nnc1-c1cccs1
inhibition [1]: 1.53%
inhibition [2]: 3.14%
inhibition [3]: 0.24%

Cc1cc(N2CCN(C)CC2)nc2ccc(NC(=O)c3cccc(N(C)C)c3)cc12
inhibition [1]: 7.09%
inhibition [2]: 7.99%
inhibition [3]: 10.2%

Nc1nccc2ccc(-c3ccc(OCc4ccccc4)cc3)cc12
inhibition [1]: 0.87%
inhibition [2]: 2.36%
inhibition [3]: 1.39%

CCN(CC)c1ccc(C(c2ccc(N(CC)CC)cc2)c2ccc([N+](=O)[O-])cc2)cc1
inhibition [1]: 15.3%
inhibition [2]: 10.4%
inhibition [3]: 8.28%

CC(=O)N(C)C1CCN(Cc2cccc(-c3ccc(-c4nc5cc(F)ccc5[nH]4)cc3)c2)C1 (stereo unspecified)
inhibition [1]: 3.46%
inhibition [2]: 2.4%
inhibition [3]: 3.15%

COC(=O)c1ccc2nc(-c3cc(-c4cccc(-c5ccccc5)c4)cnc3N)[nH]c2c1
inhibition [1]: 5.22%
inhibition [2]: 5.28%
inhibition [3]: 4.17%

O=C(Cn1c(SCc2cccc(F)c2F)cc(=O)c2ccccc21)N(CCCn1ccnc1)Cc1ccc(-c2ccc(C(F)(F)F)cc2)cc1
inhibition [1]: 3.11%
inhibition [2]: 1.44%
inhibition [3]: 2.6%

Cc1c(C)n(C2CCCCC2)c2ncnc(OC3CCN(CC(=O)NC4CC4)CC3)c12
inhibition [1]: -0.52%
inhibition [2]: -3.58%
inhibition [3]: 1.68%

Cc1noc(-c2ccc(O)cc2O)c1-c1ccc2c(c1)OCCCO2
inhibition [1]: 0.11%
inhibition [2]: 0.09%
inhibition [3]: 0.22%

COc1ccc(S(=O)(=O)NC2CCN(c3ccc(C(F)(F)F)cc3NC(=O)OCC(C)C)CC2)cc1
inhibition [1]: 0.36%
inhibition [2]: 1.75%
inhibition [3]: 2.43%

COc1ccc(C(=O)N[C@@H](CC(C)C)C(=O)NC2CC[C@@H](C)N(C(=O)Nc3ccc(Cl)cc3)CC2=O)cc1OCCN1CCOCC1 (stereo partly specified)
inhibition [1]: 2.44%
inhibition [2]: 3.66%
inhibition [3]: 5.16%

Cc1cccc2nc(-c3ccc(-c4cccc(CNCc5cnn(-c6ccccc6)n5)c4)s3)[nH]c12
inhibition [1]: 3.52%
inhibition [2]: 2.05%
inhibition [3]: 1.93%

COc1ccc2nccc([C@@H](O)CN3CCC(NC(=O)c4ccc(Oc5ccccc5)cc4)CC3)c2c1
inhibition [1]: 3.02%
inhibition [2]: 8.83%
inhibition [3]: 1.34%

Cc1cc(N[C@@H](Cc2ccccc2)C(=O)NCCCOC(C)C)nc(NCC2CCCCC2)n1
inhibition [1]: 11.7%
inhibition [2]: 11.7%
inhibition [3]: 8.28%

CCc1ccc(-n2cc(C(=O)c3cc(Br)ccc3O)cc(C#N)c2=O)cc1
inhibition [1]: 3.35%
inhibition [2]: 3.08%
inhibition [3]: 2.28%

CCC(C)CNC(=O)CN1CN(c2ccccc2)C2(CCN(C(=O)c3ccc(Br)cc3)CC2)C1=O (stereo unspecified)
inhibition [1]: 0.35%
inhibition [2]: -0.13%
inhibition [3]: 0.82%

Cc1cnc(N2CCN(CCCN3CCCC3)CC2)nc1Oc1ccc(-n2ccnc2)cc1
inhibition [1]: 2.28%
inhibition [2]: 2%
inhibition [3]: 3.96%

c1cc(CNCCc2ccncc2)cc(-c2cccc(-c3nc4ccccc4[nH]3)c2)c1
inhibition [1]: 13.1%
inhibition [2]: 12.2%
inhibition [3]: 10%

CCCOc1ccccc1-c1nc2[nH]c3c(c2c(=O)[nH]1)CCN(C)C3
inhibition [1]: -1.19%
inhibition [2]: -0.54%
inhibition [3]: -1.12%

Oc1cccc(-c2nc(-c3cccc(I)c3)c(-c3ccc(-c4nc(-c5cccc(O)c5)[nH]c4-c4cccc(I)c4)cc3)[nH]2)c1
inhibition [1]: 4.52%
inhibition [2]: 4.72%
inhibition [3]: 4.57%

Cc1cc(Cl)ccc1OC(C)C(=O)N1CCc2ccccc21 (stereo unspecified)
inhibition [1]: -3.17%
inhibition [2]: 0.81%
inhibition [3]: -0.66%

COc1cccc2c(NCc3ccccc3)nc(NCCCN3CCCCC3C)nc12 (stereo unspecified)
inhibition [1]: 67.7%
inhibition [2]: 50.8%
inhibition [3]: 13.1%

CCN1CCC(N2CCC(C(=O)Nc3cccc(-c4cccc(Cl)c4)c3)CC2)CC1
inhibition [1]: 0.8%
inhibition [2]: -1.24%
inhibition [3]: 2.7%

CC1(C)C(=O)Nc2ccc3c(c21)CC1SC(=O)NN=C31 (stereo unspecified)
inhibition [1]: -0.91%
inhibition [2]: 0.11%
inhibition [3]: 0.01%

CCCN(CCC)CCCNc1ccc(C(=O)Nc2ccc(OCC)cc2)cc1[N+](=O)[O-]
inhibition [1]: 32.8%
inhibition [2]: 19.4%
inhibition [3]: 5.32%

O=C(Nc1ccc(-c2cccc(CN3CCC(O)CC3)c2)cc1)c1cccc(Cl)c1
inhibition [1]: 24.1%
inhibition [2]: 17.8%
inhibition [3]: 16.8%

Cc1cccc2nc(-c3ccc(-c4ccc(NC(=O)C(=O)c5cccn5C)cc4)cc3)[nH]c12
inhibition [1]: 5.06%
inhibition [2]: 1.84%
inhibition [3]: 0.5%

O=S(=O)(Nc1cccc(CCN2CCCCC2CCN2CCCC2)c1)c1cccc2ccccc12 (stereo unspecified)
inhibition [1]: 1.15%
inhibition [2]: 2.49%
inhibition [3]: -0.21%

CC(C)Cc1cn(-c2nc(-c3nc4ccccc4[nH]3)cs2)c2ccncc12
inhibition [1]: 4.69%
inhibition [2]: 6.3%
inhibition [3]: 3.29%

O=C(Nc1cccc(CN2CCN(Cc3cccc(O)c3)CC2)c1)c1cc2ccccc2s1
inhibition [1]: 3.62%
inhibition [2]: 3.45%
inhibition [3]: 3.74%

Cc1ccc(CNC(=O)[C@H](CCCN)Nc2cc(C)nc(Nc3ccccc3)n2)cc1
inhibition [1]: 6.17%
inhibition [2]: 5.71%
inhibition [3]: 7.78%

O=S(=O)(NCCN1CCCC1)c1ccc(-c2ccc(CNCc3ccc(F)cc3)cc2)cc1
inhibition [1]: 7.2%
inhibition [2]: 6.71%
inhibition [3]: 4.15%

Clc1ccc(CNCC2CCN(CC3CCCCC3)CC2)cc1Cl
inhibition [1]: -1.58%
inhibition [2]: 0.7%
inhibition [3]: 0.64%

C#CCCC(=O)Nc1cccc(-c2cccc(-c3nc4cccc(C)c4[nH]3)c2)c1
inhibition [1]: 3.2%
inhibition [2]: 1.23%
inhibition [3]: -1.87%

Cc1cccc2nc(-c3ccc(-c4cccc(CNCCN5CCNCC5)c4)cc3)[nH]c12
inhibition [1]: 9.94%
inhibition [2]: 8.32%
inhibition [3]: 9.01%

COc1ccccc1-c1ccc2nnc(SCC(=O)Nc3ccc4c(c3)OCCO4)n2n1
inhibition [1]: 4.56%
inhibition [2]: 4.26%
inhibition [3]: 3.67%

Cc1nnc(-c2ccc3ccccc3c2)c2cn(-c3cccc([N+](=O)[O-])c3)nc12
inhibition [1]: 5.1%
inhibition [2]: 3.95%
inhibition [3]: 3.91%

N#Cc1ccc(-c2ccc(C(=O)NCCCCN3CCC(c4ccc5c(c4OCc4ccccn4)CCCC5)CC3)cc2)cc1
inhibition [1]: -0.71%
inhibition [2]: 1.73%
inhibition [3]: 0.17%

CN(C)CCOc1cccc(NC(=O)Nc2ccc(-c3ccccc3)cc2)c1
inhibition [1]: 2.67%
inhibition [2]: 1.78%
inhibition [3]: 1.53%

CCC1(c2ccccc2)N=C(N)N(CCCc2ccccc2)C1=O (stereo unspecified)
inhibition [1]: 2.53%
inhibition [2]: 1.89%
inhibition [3]: 0.85%

COc1ccc2c(CCNc3nc(SC)ncc3C(=O)NCCc3ccc(F)cc3)c[nH]c2c1
inhibition [1]: 2.09%
inhibition [2]: 0.58%
inhibition [3]: 1.11%

COc1ccc(N2CCN(C(CNC(=O)C3CCCCC3)c3ccc4c(c3)OCO4)CC2)cc1 (stereo unspecified)
inhibition [1]: 3.65%
inhibition [2]: 4.28%
inhibition [3]: 4.35%

CC1CCN(CCNC(=O)c2ccc3c(=O)n(Cc4ccc(Cl)cc4)c(=S)[nH]c3c2)CC1
inhibition [1]: 1.28%
inhibition [2]: 2.93%
inhibition [3]: 1.91%

O=C(Cc1c[nH]cn1)Nc1cccc(-c2ccc(-c3nc4ccccc4[nH]3)cc2)c1
inhibition [1]: 1.81%
inhibition [2]: 3.82%
inhibition [3]: -0.08%

Clc1ccc2c(N3CCCNCC3)ccnc2c1
inhibition [1]: 1.53%
inhibition [2]: 1.07%
inhibition [3]: 4.48%

O=C(NCCc1cccc(F)c1)c1ccc(N2CCN(c3ccncc3)CC2)cn1
inhibition [1]: 8.21%
inhibition [2]: 4.37%
inhibition [3]: 6.9%

COc1cc2nc(NCCc3ccccc3)nc(NC(C)c3ccccc3)c2cc1OC (stereo unspecified)
inhibition [1]: 7.18%
inhibition [2]: 6.76%
inhibition [3]: 3.19%

CCN(CC)CCNc1nccc(N(C)c2ccc(NC(=O)Nc3cc(C(F)(F)F)ccc3F)cc2)n1
inhibition [1]: 5.98%
inhibition [2]: 2.93%
inhibition [3]: 0.26%

COC(=O)c1cc(/C(C)=N/Nc2nc3ccccc3[nH]2)ccc1O
inhibition [1]: 4.85%
inhibition [2]: 5.41%
inhibition [3]: 1.77%

CCn1c(-c2nonc2N)nc2c(-c3cccc(NC(=O)Nc4cccc(C#N)c4)c3)ncc(OCCCN)c21
inhibition [1]: 4.72%
inhibition [2]: 2.23%
inhibition [3]: 2.66%

Cc1cc(F)ccc1-c1nc(NCCCNCCc2ccccc2)nc2c1ccc(=O)n2-c1c(F)cccc1F
inhibition [1]: 0.55%
inhibition [2]: 5.5%
inhibition [3]: 0.76%

CN1CCN(c2cc(-c3cccc(C(F)(F)F)c3)nc(-c3ccncc3)n2)CC1
inhibition [1]: 2.69%
inhibition [2]: 4.44%
inhibition [3]: -2.16%

COc1cc(CN=C(S)NN=C(C)c2ccccn2)cc(OC)c1OC
inhibition [1]: 5.41%
inhibition [2]: 1.2%
inhibition [3]: 2.59%

CN1CCN(Cc2cc(NC(=O)c3ccc(-c4ccc(Cl)cc4Cl)cc3)ccc2-c2ccccc2)CC1
inhibition [1]: 6.54%
inhibition [2]: 2.47%
inhibition [3]: -0.1%

CC1(C)CCC(=Cc2ccc(Cl)cc2)CC1(O)Cn1ccnc1 (stereo unspecified)
inhibition [1]: 11.7%
inhibition [2]: 6.85%
inhibition [3]: 3.82%

COc1ccc(CCn2c(=N)c(C(=O)NCc3cccnc3)cc3c(=O)n4cccc(C)c4nc32)cc1
inhibition [1]: 5.3%
inhibition [2]: 4.73%
inhibition [3]: 0.26%

O=C(Nc1cccc(F)c1)NC1CCN(CCCCCNC(=O)C2CC2c2ccc(Cl)c(Cl)c2)CC1 (stereo unspecified)
inhibition [1]: 0.44%
inhibition [2]: -0.11%
inhibition [3]: -1.31%

CC(Nc1ncc(-c2ccsc2)c(-c2nccs2)n1)c1ccc2c(c1)OCCO2 (stereo unspecified)
inhibition [1]: 5.89%
inhibition [2]: 5.47%
inhibition [3]: 7.42%

O=S(=O)(Nc1cccc(CCN2CCC(N3CCCCC3)CC2)c1)c1ccc(Oc2ccccc2)nc1
inhibition [1]: 3.37%
inhibition [2]: 4.85%
inhibition [3]: 5.38%

O=C(Nc1ccc2c(c1)CCN(C1CCC1)CC2)c1ccc(-n2ccnc2)cn1
inhibition [1]: 1.81%
inhibition [2]: 2.97%
inhibition [3]: 2.28%

CCc1cc(NCc2ccncc2)nc(Nc2ccc(F)cc2)n1
inhibition [1]: 14.4%
inhibition [2]: 6.44%
inhibition [3]: 4.12%

N#Cc1cc(C(=O)Nc2ccccc2)c(N)nc1SCC(=O)Nc1ccc(Br)cc1
inhibition [1]: 8.21%
inhibition [2]: 5.88%
inhibition [3]: 4.96%

CN(C)CCC1CCN(CCS(=O)(=O)c2cccc(Nc3ncc(-c4cccc(F)c4)cn3)c2)CC1
inhibition [1]: -2.08%
inhibition [2]: 0.49%
inhibition [3]: 9.03%
